Unmarked numbers belong to inactive results. Calls come from the whole dose curve; as a rule, active = well fitted curve in the direction sought with a large enough effect; inconclusive = small, poorly fitted or top-dose-only effect, or another doubt; inactive = no such curve, though single readings can be large; an effect the other way counts as inactive or inconclusive. Results filed as inconclusive are left out.
Assay: qHTS to identify inhibitors of the type 1 interferon - major histocompatibility complex class I in skeletal muscle: primary screen against the NCATS Pharmaceutical Collection (AID 1347407);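 note: luminescence of HiBiT knocked into endogenous HLA-B as interferon-induced MHC class I level; % is set by controls: 0 for no effect and ±100 for the full control effect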
Details: human skeletal muscle cells, IFN-b-induced MHC-I HiBiT luminescence, 24 h; series mostly up to 45.9 µM; activity change, negative = inhibition: at the top concentration
Outline: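 Cells were seeded with 4 ng/ml IFN-beta, incubated 1 h, then dosed with compounds over eight 1:5 steps up to 46 uM final. After 24 h at 37 C, HiBiT lytic reagent was added and luminescence read after 10 min lysis in the dark.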

| SMILES | activity change, negative = inhibition [%] |
| --- | --- |
| CNCCC(Oc1ccc(C(F)(F)F)cc1)c1ccccc1 (configuration not stated) | -24.8 |
| Nc1cc(=O)[nH]c(N)n1 | 1.76 |
| CC(=O)CCC(=O)O | 1.44 |
| Cc1ncc(COP(=O)(O)O)c(C=O)c1O | 1.47 |
| CCN(CC)C(C)CN1c2ccccc2Sc2ccccc21 (configuration not stated) | -9.51 |
| CN(C)CCOC(C)(c1ccccc1)c1ccccn1 (configuration not stated) | -12.4 |
| CN(C)CC[C@@H](c1ccc(Cl)cc1)c1ccccn1 | 21.2 |
| CN(C)CCCN1c2ccccc2Sc2ccc(Cl)cc21 | -12 |
| C[C@H]1O[C@@H](n2cc(F)c(=O)[nH]c2=O)[C@H](O)[C@@H]1O | 3.45 |
| CN(N=O)C(=O)N[C@@H]1[C@@H](O)[C@H](O)[C@@H](CO)O[C@@H]1O | -0.0721 |
| CC(=O)c1ccc2c(c1)N(CCCN(C)C)c1ccccc1S2 | -27.8 |
| CCCn1cnc2c1c(=O)n(CCCCC(C)=O)c(=O)n2C | 7.9 |
| C[C@]12CC[C@@H]3c4ccc(O)cc4CC[C@H]3[C@@H]1CCC2=O | 1.37 |
| CC1=C(CC(=O)O)c2cc(F)ccc2/C1=C\c1ccc(S(C)(=O)=O)cc1 | -9.85 |
| CCCCN(CCCC)CC(O)c1cc(Cl)cc2c1-c1ccc(Cl)cc1/C2=C/c1ccc(Cl)cc1 (configuration not stated) | -18.8 |
| Cc1c(Cl)cccc1Nc1ccccc1C(=O)O | -26.1 |
| C[C@]12C[C@H](O)[C@H]3[C@@H](CCC4=CC(=O)CC[C@@]43C)[C@@H]1CC[C@@H]2C(=O)CO | -2.39 |
| NC(=O)c1ncn([C@@H]2O[C@H](CO)[C@@H](O)[C@H]2O)c1N | 2.57 |
| COC(=O)C1=C(C)NC(C)=C(C(=O)OC)C1c1ccccc1[N+](=O)[O-] | -21.8 |
| C#CCN(C)Cc1ccccc1 | -7.8 |
| CCN(CC)CCOC(=O)C1(C2CCCCC2)CCCCC1 | -2.12 |
| CCCCCCCCCCCCCCCC(=O)NCCO | -8.46 |
| CNCC(O)c1ccc(O)c(O)c1 (configuration not stated) | 0.87 |
| C[C@H](NC(CCc1ccccc1)C(=O)O)C(=O)N1CCC[C@H]1C(=O)O (some centres not stated) | 0.0197 |
| CC(CN(C)C)CN1c2ccccc2CCc2ccccc21 (configuration not stated) | -19.4 |

Assay: qHTS for inhibitors of adenylyl cyclases using a fission yeast platform: a pilot screen against the NCATS LOPAC library (AID 1347410);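 note: plate controls were DMSO vehicle for no effect and DPI positive control for full effect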
Details: S. pombe CHP2027, fbp1-GFP fluorescence, 18 h, yeast expressing mammalian AC9 and human GNAS; series mostly up to 57.5 µM; activity, positive = inhibition (GFP gain): at the top concentration
Outline: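 Growth medium went into the plates first, then compounds were pinned (final up to 57 µM), then CHP2027 yeast were added. Plates were incubated overnight (18 h) at 30C in the dark, and GFP was measured by laser scanning cytometry.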

| SMILES | activity, positive = inhibition (GFP gain) [%] |
| --- | --- |
| CNCCC(Oc1ccc(C(F)(F)F)cc1)c1ccccc1 (configuration not stated) | -0.438 |
| Nc1cc(=O)[nH]c(N)n1 | 0.244 |
| CN1CCN(C2Cc3ccccc3Sc3ccc(Cl)cc32)CC1 (configuration not stated) | -0.438 |
| CCN(CC)C(C)CN1c2ccccc2Sc2ccccc21 (configuration not stated) | -0.438 |
| CN(C)CCOC(C)(c1ccccc1)c1ccccn1 (configuration not stated) | -0.438 |
| CSc1ccc2c(c1)C(N1CCN(C)CC1)Cc1ccccc1S2 (configuration not stated) | -0.0905 |
| CN(C)CC[C@@H](c1ccc(Cl)cc1)c1ccccn1 | 0.355 |
| CC(C)C(=O)c1c(C(C)C)nn2ccccc12 | 0.0905 |
| CN(C)CCC=C1c2ccccc2CCc2ccccc21 | -0.438 |
| CN(C)CCCN1c2ccccc2Sc2ccc(Cl)cc21 | -0.438 |
| C[C@H]1O[C@@H](n2cc(F)c(=O)[nH]c2=O)[C@H](O)[C@@H]1O | -0.438 |
| CN(C)CCCN1c2ccccc2CCc2ccccc21 | -0.438 |
| CC1=C(CC(=O)O)c2cc(F)ccc2/C1=C\c1ccc(S(C)=O)cc1 (configuration not stated) | -0.438 |
| CC(=O)c1ccc2c(c1)N(CCCN(C)C)c1ccccc1S2 | -0.438 |
| CCCn1cnc2c1c(=O)n(CCCCC(C)=O)c(=O)n2C | 0.197 |
| C[C@]12CC[C@@H]3c4ccc(O)cc4CC[C@H]3[C@@H]1CCC2=O | -0.0441 |
| CC1=C(CC(=O)O)c2cc(F)ccc2/C1=C\c1ccc(S(C)(=O)=O)cc1 | 0.197 |
| CCCCN(CCCC)CC(O)c1cc(Cl)cc2c1-c1ccc(Cl)cc1/C2=C/c1ccc(Cl)cc1 (configuration not stated) | 0.0858 |
| C[C@]12C[C@H](O)[C@H]3[C@@H](CCC4=CC(=O)CC[C@@]43C)[C@@H]1CC[C@@H]2C(=O)CO | -0.438 |
| CC(=O)OCC(=O)[C@@]1(O)CC[C@H]2[C@@H]3CCC4=CC(=O)CC[C@]4(C)[C@H]3C(=O)C[C@@]21C | 0.879 |
| COC(=O)C1=C(C)NC(C)=C(C(=O)OC)C1c1ccccc1[N+](=O)[O-] | -0.438 |
| C#CCN(C)Cc1ccccc1 | 0.123 |
| CCN(CC)CCOC(=O)C1(C2CCCCC2)CCCCC1 | -0.438 |
| CSc1ccc2c(c1)N(CCC1CCCCN1C)c1ccccc1S2 (configuration not stated) | -0.438 |
| CNCC(O)c1ccc(O)c(O)c1 (configuration not stated) | -0.438 |
| C[C@H](NC(CCc1ccccc1)C(=O)O)C(=O)N1CCC[C@H]1C(=O)O (some centres not stated) | 1.39 |
| CC(CN(C)C)CN1c2ccccc2CCc2ccccc21 (configuration not stated) | 0.109 |

Assay: qHTS to identify inhibitors of the type 1 interferon - major histocompatibility complex class I in skeletal muscle: primary screen against the NCATS Mechanism Interrogation Plate v5.0 (MIPE) Libary (AID 1347411);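 note: plate controls were vehicle for no effect and reference inhibitor for full effect; nearly all actives have a fitted effect of over 65% in size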
Details: iHSKM cells + IFN-b, HiBiT-tagged MHC-I luminescence, 24 h; series mostly up to 45.8 µM; activity change, negative = inhibition: at the top concentration
Outline: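 Luminescence from CRISPR HiBit-tagged endogenous HLA-B in human myoblasts reported MHC class I level after 24 h of IFN-beta (4 ng/ml) plus compound. Compounds ran as 11-point 1:3 series, top 46 uM final.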

| SMILES | activity change, negative = inhibition [%] |
| --- | --- |
| C[C@H]1O[C@@H](n2cc(F)c(=O)[nH]c2=O)[C@H](O)[C@@H]1O | 10.3 |
| CN(N=O)C(=O)N[C@@H]1[C@@H](O)[C@H](O)[C@@H](CO)O[C@@H]1O | 13.3 |
| CCCCN(CCCC)CC(O)c1cc(Cl)cc2c1-c1ccc(Cl)cc1/C2=C/c1ccc(Cl)cc1 (configuration not stated) | 1.48 |
| CC(=O)OCC(=O)[C@@]1(O)CC[C@H]2[C@@H]3CCC4=CC(=O)CC[C@]4(C)[C@H]3C(=O)C[C@@]21C | 0.31 |
| NC(=O)c1ncn([C@@H]2O[C@H](CO)[C@@H](O)[C@H]2O)c1N | 2.87 |

From PubChem BioAssay (NCATS)
